{"source": "PubChem BioAssay AID977606", "about": "(Broad Institute, 2014)", "note": "Screen size: about 1,500 compounds; about 430 (29%) were called active. How the calls were made is not given here. These entries were drawn from the full list. Entries with a potency or affinity are not part of this list.", "data": [{"assay": "insulin secretion activators without glucose, dose response, counter-screen for glucose-dependent insulin secretion activators, cell-based, INS-1E, Gaussia luciferase, luminescence, cherry-pick (AID 977606)", "details": "INS-1E Gaussia luciferase insulin secretion, no glucose, 100% = twice neutral-control luminescence; series mostly up to 35 µM", "values": [{"smiles": "COc1ccc(S(=O)(=O)N2CCCCC2)cc1NC(=O)C1CCCC1", "outcome": "inactive"}, {"smiles": "CN1CCN(c2ccc(NC(=O)c3ccc(Oc4ccccc4)cc3)cc2)CC1", "outcome": "inactive"}, {"smiles": "N#Cc1cnn2c(C(F)(F)F)cc(-c3ccccc3)nc12", "outcome": "inactive"}, {"smiles": "CCCCc1nnc2c(N(C)S(=O)(=O)c3ccccc3)nc3ccccc3n12", "outcome": "inactive"}, {"smiles": "O=C(CCn1nc(-c2ccc(Cl)cc2)ccc1=O)NCCCN1CCCCCC1", "outcome": "inactive"}, {"smiles": "COc1ccc(-n2c3c(c(=O)[nH]c2=O)C(NS(=O)(=O)c2ccc(Cl)cc2)(C(F)(F)F)C(=O)N3)cc1", "note": "(configuration not stated)", "outcome": "inactive"}, {"smiles": "Cc1cc(-c2ccc(Cl)cc2)n2nc(C)cc2n1", "outcome": "inactive"}, {"smiles": "CCOc1ccc(CCNC(=O)c2cc(C)on2)cc1OCC", "outcome": "inactive"}, {"smiles": "CCOc1cccc2cc(C(=O)Nc3cc(C)on3)c(=O)oc12", "outcome": "inactive"}, {"smiles": "O=C(NCCc1ccccc1)c1cc(-c2ccc3c(c2)OCO3)on1", "outcome": "inactive"}, {"smiles": "CC(=O)Cc1nsc(NC(=O)c2ccc(-c3cccc(Cl)c3)o2)n1", "outcome": "inactive"}, {"smiles": "CC(=O)c1cccc(NC2c3ncccc3C(=O)N2Cc2ccco2)c1", "note": "(configuration not stated)", "outcome": "inactive"}, {"smiles": "COC(C)(C)c1cc(C(C)(C)C)nc(N)n1", "outcome": "inactive"}, {"smiles": "O=C(O)CCN1c2ccccc2Sc2ccccc21", "outcome": "inactive"}, {"smiles": "CC1=NN(C(N)=S)C(=O)C1N=Nc1ccccc1C", "note": "(configuration not stated)", "outcome": "inactive"}, {"smiles": "O=c1cc(-c2cccc(Br)c2)nc(-c2ccccc2F)o1", "outcome": "inactive"}, {"smiles": "COc1cccc(-c2nnn(CC(=O)O)n2)c1", "outcome": "inactive"}, {"smiles": "C1CCN(CCCNC2C3CC4CC(C3)CC2C4)C1", "note": "(configuration not stated)", "outcome": "inactive"}, {"smiles": "CC(=O)Nc1nc(CC(C)C)cc(-c2ccco2)c1C#N", "outcome": "inactive"}, {"smiles": "CC(C(=O)N1CCC(C(N)=O)CC1)N(c1ccc(Oc2ccccc2)cc1)S(C)(=O)=O", "note": "(configuration not stated)", "outcome": "inactive"}, {"smiles": "COc1ccc(C(=O)NCC(=O)OCC(=O)Nc2ccc(C)c(S(=O)(=O)N(C)C)c2)cc1OC", "outcome": "inactive"}, {"smiles": "c1nc(N2CCOCC2)c2c3c(sc2n1)CCCC3", "outcome": "inactive"}, {"smiles": "N#CC1=C(N)Oc2nc(-c3ccccc3)[nH]c2C1c1cccnc1", "note": "(configuration not stated)", "outcome": "inactive"}, {"smiles": "CCC(=O)Nc1ccc(C(=O)N/N=C/c2cccnc2)cc1", "outcome": "inactive"}, {"smiles": "COc1cc(/C=N/NC(=O)C(C)n2nnc3ccccc32)ccc1O", "note": "(configuration not stated)", "outcome": "inactive"}, {"smiles": "COc1ccc(N2CCN(S(=O)(=O)c3ccc(-c4cc(C)no4)s3)CC2)cc1", "outcome": "inactive"}, {"smiles": "Cc1ccc(S(=O)(=O)N2CCN(C(=O)COC(=O)c3ccc(O)cc3)CC2)c(C)c1", "outcome": "inactive"}, {"smiles": "Cc1ccc(C(C)C)c(OCCNCCc2ccccc2)c1", "outcome": "inactive"}, {"smiles": "Cc1nn(-c2ccccc2)c2c1C(O)CC(C)(C)C2", "note": "(configuration not stated)", "outcome": "inactive"}, {"smiles": "CC/C(O)=C1\\C(=O)CC(c2ccccc2)CC1=NC(C)C", "note": "(configuration not stated)", "outcome": "inactive"}, {"smiles": "COc1ccc(CCNC(=O)COC(=O)c2cncc(Br)c2)cc1OC", "outcome": "inactive"}, {"smiles": "CCc1ccc(OCC(=O)NC(=S)Nc2ccc(C)cc2C)c(Br)c1", "outcome": "inactive"}, {"smiles": "CCOC(=O)C1=NN(C(=O)Nc2cccc(C(F)(F)F)c2)C2C(=O)N(c3cccc(C(F)(F)F)c3)C(=O)C12", "note": "(configuration not stated)", "outcome": "inactive"}, {"smiles": "C[C@@H]1CC2=C(C(=O)OC(C)(C)O2)[C@H](c2ccc(Cl)cc2)O1", "outcome": "inactive"}, {"smiles": "Cn1c(=O)c(=O)n(C)c2cc(S(=O)(=O)N3CCN(c4ccc(F)cc4)CC3)ccc21", "outcome": "inactive"}, {"smiles": "COc1ccc(C2=NOC(C(=O)NCc3ccccn3)C2)cc1OC", "note": "(configuration not stated)", "outcome": "inactive"}, {"smiles": "COc1ccc(-c2cnc(N)nc2-c2ccc(OC)cc2)cc1", "outcome": "inactive"}, {"smiles": "CCOc1ccc(CCNC(=O)COC(=O)c2cccnc2SC)cc1OCC", "outcome": "inactive"}, {"smiles": "CC(C)c1ccc2oc(=O)cc(CN3CCCCC3)c2c1", "outcome": "inactive"}, {"smiles": "CC1=C(C(=O)N2CCOCC2)CC(CC(=O)NCCCN(C)C)C(=O)N1CCCN1CCCC1=O", "note": "(configuration not stated)", "outcome": "inactive"}, {"smiles": "COc1ccc(CCN=C(N)NS(=O)(=O)c2ccc(C)c(C)c2)cc1OC", "outcome": "inactive"}, {"smiles": "O=C(N1CCOCC1)N1CCN(c2ccccn2)CC1", "outcome": "inactive"}, {"smiles": "CC1CC(C)CN(CC(O)COCc2ccccc2F)C1", "note": "(configuration not stated)", "outcome": "inactive"}, {"smiles": "CCN(Cc1ccncc1)C(=O)c1cccc(S(=O)(=O)N2CCCCC2)c1", "outcome": "inactive"}, {"smiles": "COc1ccc(N2CCN(C(c3cccs3)C(C)NC(=O)C(=O)N3CCOCC3)CC2)cc1", "note": "(configuration not stated)", "outcome": "inactive"}, {"smiles": "CN(Cc1ccc(OCC(O)CN(C)Cc2ccccc2)cc1)Cc1nccn1C", "note": "(configuration not stated)", "outcome": "inactive"}, {"smiles": "O=C(NNC1CCN(Cc2ccccc2)CC1)c1ccccc1", "outcome": "inactive"}, {"smiles": "CC(NC1CCN(Cc2ccccc2)CC1)c1ccc(F)cc1", "note": "(configuration not stated)", "outcome": "inactive"}, {"smiles": "CC(Oc1ccccc1Cl)C(=O)Nc1ccc(S(=O)(=O)Nc2nccs2)cc1", "note": "(configuration not stated)", "outcome": "inactive"}, {"smiles": "CCNc1nc(NC(C)CC)nc(ON=C(C)C)n1", "note": "(configuration not stated)", "outcome": "inactive"}, {"smiles": "O=C(O)COc1ccc2c3c(c(=O)oc2c1)CCC3", "outcome": "inactive"}, {"smiles": "Cc1cc(=O)oc2c3c(cc(OCC(=O)NC(C)C)c12)OC(C)(C)CC3", "outcome": "inactive"}, {"smiles": "O=c1[nH]c2ccccc2nc1-c1nnnn1C1CCCC1", "outcome": "inactive"}, {"smiles": "CCOc1ccc(OCCC(=O)N(CC)CC(=O)NCc2cccs2)cc1", "outcome": "inactive"}, {"smiles": "CC(O)c1nc2ccccc2n1C1CCCCC1", "note": "(configuration not stated)", "outcome": "inactive"}, {"smiles": "COc1ccc(N2C(=O)CC(Sc3nc(C)cc(C)c3C#N)C2=O)cc1", "note": "(configuration not stated)", "outcome": "inactive"}, {"smiles": "O=C(Nc1ccccc1Oc1ccsc1C(=O)O)c1ccccc1F", "outcome": "inactive"}, {"smiles": "COc1cc(C(=O)Nc2cc(C(F)(F)F)ccc2N2CCOCC2)ccc1OCC(=O)N1CCOCC1", "outcome": "inactive"}, {"smiles": "Cc1cc(C)nc(NC(N)=NCCc2c[nH]c3ccccc23)n1", "outcome": "inactive"}, {"smiles": "CCOC(=O)c1[nH]cnc1C(=O)NC(C)C", "outcome": "inactive"}, {"smiles": "O=C1c2[nH]nc(-c3ccccc3)c2C(c2ccccc2)N1c1ccccc1", "note": "(configuration not stated)", "outcome": "inactive"}, {"smiles": "NS(=O)(=O)c1ccc(CNC(=O)c2cc(S(=O)(=O)N3CCOCC3)ccc2N2CCCC2)cc1", "outcome": "inactive"}, {"smiles": "CCOc1ccc2oc(=O)cc(CN3CCOCC3)c2c1", "outcome": "inactive"}, {"smiles": "CCCNC(=O)c1ccccc1NC(=O)COc1ccc(OC)cc1", "outcome": "inactive"}, {"smiles": "Cc1cccc(NC(=O)c2ccc(OCc3c(C)noc3C)cc2)c1C", "outcome": "inactive"}, {"smiles": "COc1ccc(Nc2nc(NCc3cccs3)nc3ccsc23)cc1OC", "outcome": "inactive"}, {"smiles": "COc1ccc(C(=O)/C=C2\\NCCc3cc(OC)c(OC)cc32)cc1OC", "outcome": "inactive"}, {"smiles": "COC(=O)c1ccc(OC)c(OC2CCCC2)c1", "outcome": "inactive"}, {"smiles": "Cc1cccc2nc(-c3ccco3)c(Nc3ccccc3)n12", "outcome": "inactive"}, {"smiles": "Cc1ccc(C(=O)c2sc(Nc3ccccc3)c(C#N)c2N)cc1", "outcome": "inactive"}, {"smiles": "CNc1ccc2ncc(-c3ccc(OC)c(OC)c3)n2n1", "outcome": "inactive"}, {"smiles": "CC(C)CCn1c(N2CCCC2)nc2c1c(=O)[nH]c(=O)n2C", "outcome": "inactive"}, {"smiles": "Cn1c(=O)[nH]c(=O)c2c1nc(NC1CCCC1)n2Cc1ccccc1", "outcome": "inactive"}, {"smiles": "C/C=C/Cn1c(N2CCCCCC2)nc2c1c(=O)[nH]c(=O)n2C", "outcome": "inactive"}, {"smiles": "C/C(Cl)=C/CSc1nc2c(c(=O)[nH]c(=O)n2C)n1C(C)C", "outcome": "inactive"}, {"smiles": "CN(Cc1ccccc1)c1nc2c(c(=O)[nH]c(=O)n2C)n1Cc1ccccc1", "outcome": "inactive"}, {"smiles": "CCCCCCn1c(SCC(C)C)nc2c1c(=O)[nH]c(=O)n2C", "outcome": "inactive"}, {"smiles": "CCCN1C[C@@H](C)[C@@H](OC)CN(C)C(=O)c2ccc(NC(=O)c3cccc(F)c3)cc2OC[C@H]1C", "outcome": "inactive"}, {"smiles": "O=C(O)C1Cc2c([nH]c3ccccc23)C(c2ccc3c(c2)OCO3)N1", "note": "(configuration not stated)", "outcome": "inactive"}, {"smiles": "COc1cc2c(cc1OC)-c1cc(NCc3ccccn3)nc(=O)n1CC2", "outcome": "inactive"}, {"smiles": "CCOc1ccc(CCNS(=O)(=O)c2cn(C)cn2)cc1OCC", "outcome": "inactive"}, {"smiles": "CC(=O)N1CCN(C(=O)COC(=O)c2ccc(S(C)(=O)=O)cc2)CC1", "outcome": "inactive"}, {"smiles": "CC(C)(C)NC(=O)N1c2ccccc2Sc2ccccc21", "outcome": "inactive"}, {"smiles": "CCn1ncc2c1C(=O)NC1c3ccccc3C(=O)N21", "note": "(configuration not stated)", "outcome": "inactive"}, {"smiles": "O=C(NNC(=O)c1cc2cc3ccccc3nc2s1)c1cccc(C(F)(F)F)c1", "outcome": "inactive"}, {"smiles": "Cc1cc(C)cc(C(=O)NC(=S)Nc2ccc(-c3cc4ccccc4oc3=O)cc2)c1", "outcome": "inactive"}, {"smiles": "C=CCn1c(-c2csc(-c3ccc(OC)c(OC)c3)n2)n[nH]c1=S", "outcome": "inactive"}, {"smiles": "COc1ccc(-c2nc(CCl)cs2)cc1OC", "outcome": "inactive"}, {"smiles": "O=C(c1ccccc1)N(C(=O)c1ccccc1)N1CCCC1", "outcome": "inactive"}, {"smiles": "CN(c1ccc(C(=O)N2CCN(Cc3ccccc3)CC2)cc1)S(=O)(=O)c1ccccc1", "outcome": "inactive"}, {"smiles": "CCCn1nc(NC(=O)c2ccco2)c2cc3ccccc3nc21", "outcome": "inactive"}, {"smiles": "CCn1nc(NC(=O)c2ccco2)c2cc3ccccc3nc21", "outcome": "inactive"}, {"smiles": "O=C1c2cccnc2C(Nc2ccc(F)c(Cl)c2)N1Cc1cccs1", "note": "(configuration not stated)", "outcome": "inactive"}, {"smiles": "CCOc1ccccc1OCCC(=O)NNC(=O)Cn1nc(C)cc1C", "outcome": "inactive"}, {"smiles": "CCOc1cc(/C=N/NC(=O)CCn2nnc3ccccc32)ccc1O", "outcome": "inactive"}, {"smiles": "N#CCc1nn(-c2ccccc2)c2ncnc(N)c12", "outcome": "inactive"}, {"smiles": "CN(C)CCCN(C(=O)c1ccco1)c1nc2c(F)cccc2s1", "outcome": "inactive"}, {"smiles": "O=C(c1cccnc1)N(Cc1ccccc1)c1ccccc1", "outcome": "inactive"}, {"smiles": "COc1ccc(-c2nc(N3CCC(C)CC3)[nH]c(=O)c2C#N)cc1", "outcome": "inactive"}, {"smiles": "COc1ccc(-c2ccc(SCc3cccnc3)nn2)cc1OC", "outcome": "inactive"}, {"smiles": "CC(C)CCN(CC(=O)NCc1ccc(F)cc1)S(=O)(=O)c1ccccc1F", "outcome": "inactive"}, {"smiles": "O=C(NN(Cc1ccccc1)Cc1ccccc1)c1ccccc1", "outcome": "inactive"}, {"smiles": "O=C(COC(=O)C1CCC1)NC(=O)c1ccccc1", "outcome": "inactive"}, {"smiles": "O=C(O)c1ccc(S(=O)(=O)NCc2ccc3c(c2)OCO3)cc1", "outcome": "inactive"}, {"smiles": "O=C(c1ccc2c(c1)OCO2)N1CCN(S(=O)(=O)c2ccccc2)CC1", "outcome": "inactive"}, {"smiles": "OC(c1ccc(Cl)cc1)C(CN1CCOCC1)c1ccccc1", "note": "(configuration not stated)", "outcome": "inactive"}, {"smiles": "CC(C)OCC(O)CN1CCC(Cc2ccccc2)CC1", "note": "(configuration not stated)", "outcome": "inactive"}, {"smiles": "COC(=O)CN(c1cccc(C)c1)S(=O)(=O)c1ccccc1", "outcome": "inactive"}, {"smiles": "COCCNC(=O)c1ccc(N(C)S(=O)(=O)c2ccc(OC)c(OC)c2)cc1", "outcome": "inactive"}, {"smiles": "CCOc1ccc(-c2nc(CSc3nnc(N)s3)cs2)cc1OC", "outcome": "inactive"}, {"smiles": "C=CCNC(=O)COc1coc(CN2CCN(C(=O)c3ccco3)CC2)cc1=O", "outcome": "inactive"}, {"smiles": "C=C[C@@]1(C)CC(=O)[C@]2(O)[C@@]3(C)[C@@H](O)CCC(C)(C)[C@@H]3[C@H](O)[C@H](OC(C)=O)[C@@]2(C)O1", "outcome": "inactive"}]}]}
